In PubChem BioAssay AID504652 (National Center for Advancing Translational Sciences (NCATS), 2011):
In all, about 360,000 compounds went through this assay and about 11,000 (3.1%) were called active. Many of the other results were omitted from the sample, so actives are more common in it than they were. A number with no mark means an inactive call. No stated cut-off is given here; in the data, active means activity change below about -30%; inactive means the rest.

target: D(1A) dopamine receptor (Homo sapiens) (UniProt P21728); assay: Antagonist of Human D 1 Dopamine Receptor: qHTS; conditions: HEK293 TREx D1 cells, calcium flux, dopamine EC80; at 10 µM; active compounds read low
Outline: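 Calcium flux readout: force-coupled, inducible Hek293 Trex D1 line, cells induced overnight at 30 C with tetracycline, dye-loaded 30–90 min at RT. Antagonism scored against EC80 dopamine challenge given 180 s after compound.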
On the % scale 0 is the no-effect control and ±100 the full control effect.

D(1A) dopamine receptor (Homo sapiens), sequence (P21728 whole entry, looked up): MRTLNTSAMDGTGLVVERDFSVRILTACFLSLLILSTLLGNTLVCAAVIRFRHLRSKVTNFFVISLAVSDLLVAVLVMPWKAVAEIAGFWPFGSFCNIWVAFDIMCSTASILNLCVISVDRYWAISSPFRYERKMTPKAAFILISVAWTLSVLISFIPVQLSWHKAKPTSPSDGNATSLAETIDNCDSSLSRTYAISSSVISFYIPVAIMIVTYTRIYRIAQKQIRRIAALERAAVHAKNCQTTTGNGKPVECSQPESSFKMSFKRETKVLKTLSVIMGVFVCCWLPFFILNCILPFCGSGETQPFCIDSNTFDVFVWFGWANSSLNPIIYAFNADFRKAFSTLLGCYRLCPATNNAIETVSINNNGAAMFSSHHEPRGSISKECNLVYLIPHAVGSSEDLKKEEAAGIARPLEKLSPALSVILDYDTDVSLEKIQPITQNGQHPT

Row | Compound | activity change, negative = inhibition
1 | COC(=O)c1cnn(-c2ccc(C(=O)Nc3ccc(OC(F)(F)F)cc3)cc2)c1N | -10.8%
2 | O=[N+]([O-])c1ccccc1Nc1ccc(O)cc1 | 5.4%
3 | COc1ccc(C2=NC(c3ccncc3)=Nc3ccc(Br)cc3N2)cc1 | -11.7%
4 | CCOc1ccc(NC(=O)C(C)N2C(=O)c3ccccc3C2=O)cc1 (stereo not given) | -42.7% (active)
5 | Cc1cccc(CC(=O)Nc2cccc(-c3cn4cccnc4n3)c2)c1 | -7.29%
6 | CN(c1cccc(NC(=O)c2ccc(CN3CCc4ccccc4C3)cc2)c1)S(C)(=O)=O | -37.7% (active)
7 | COc1ccccc1CNC(=O)CS(=O)(=O)c1cccc2nsnc12 | 13.8%
8 | COc1ccc(NC(=O)CCC(=O)Nc2cc(OC)c(NC(=O)c3ccco3)cc2OC)c(OC)c1 | -3.66%
9 | CCn1c(C)c(C)c2cc(C(=O)NCCc3cc(OC)ccc3OC)ccc21 | 13.1%
10 | Cc1cccc(C(=O)Nc2ccc(-c3nc4ncccc4o3)cc2C)c1 | -4.33%
11 | COc1ccc(NC(=O)CCCN2C(=O)CCn3nc(-c4cn(C)c5ccccc45)cc32)cc1OC | 16%
12 | CCOC(=O)c1c(NC(=O)c2ccc(S(=O)(=O)N(C)CC3CCCO3)cc2)sc2c1CC(C)(C)NC2(C)C (stereo not given) | -2.75%
13 | CC(=O)NC1=NN(C(C)=O)C(C)(CCS(=O)(=O)c2ccc(Cl)c(Cl)c2)S1 (stereo not given) | -39.7% (active)
14 | CCOc1ccc(OCC)c(NS(=O)(=O)c2ccc3[nH]c(=O)ccc3c2)c1 | -7.27%
15 | CCOC(=O)C1CCCN(C(=O)c2ccc3c(c2)sc2nc(-c4ccc(CC)cc4)cn23)C1 (stereo not given) | -33% (active)
16 | Cc1c(C)n(Cc2ccc(Cl)cc2)c2ccc(C(=O)N3CCN(c4ccccc4F)CC3)cc12 | -18.2%
17 | CC(=O)c1ccc(NC(=O)c2nc3nc(C)cc(C(F)F)n3n2)cc1 | 6.33%
18 | CN(C)S(=O)(=O)N1CCN(c2ccc([N+](=O)[O-])cc2)CC1 | -43% (active)
19 | Cc1ccc(NC(=O)Nc2ccccc2)c(Br)c1 | -35.1% (active)
20 | Cc1nc2nc(SCC(=O)N(Cc3ccccc3)C(C)C)nn2c(C)c1Cc1ccccc1Cl | -7.72%
21 | COc1ccc(CN2C(=O)C(NC(=O)c3cccc(C)c3)(C(F)(F)F)N=C2c2ccccc2)cc1 (stereo not given) | 2.79%
22 | COc1ccc2cc(C(=O)NCC3CCCO3)[nH]c2c1 (stereo not given) | -7.79%
23 | COc1ccc(C)cc1NC(=O)CSc1ccc(Cl)cc1 | 3.7%

Row | Compound | activity change, negative = inhibition
24 | CCc1ccc2oc(-c3ccc(C)c(NC(=O)/C=C/c4ccco4)c3)nc2c1 | -0.213%
25 | COc1ccc(NC(=O)NCc2ccc3c(c2)OCO3)c(OC)c1 | 2.8%
26 | COc1ccc(C2=NOC(Cn3nc(C(=O)NCc4ccc5c(c4)OCO5)cc3-c3ccccc3)C2)cc1 (stereo not given) | -33.6% (active)
27 | CCn1c(Cc2ccc(OC)cc2)nnc1SCC(=O)Nc1ccc(N2CCOCC2)cc1 | 0.621%
28 | O=C(CSc1cn(CC(=O)N2CCOCC2)c2ccccc12)Nc1ccccc1 | 11.6%
29 | Nn1c(SCC(=O)NC2CCCC2)nnc1-c1ccccc1F | 10.8%
30 | O=C1c2cccc3c([N+](=O)[O-])ccc(c23)C(=O)N1CC1CCCO1 (stereo not given) | -30.6% (active)
31 | CN(C)CCCn1c(SCCN2C(=O)c3ccccc3C2=O)nc2ccccc2c1=O | -51.8% (active)
32 | CC(C)OCCCNc1ncnc2c1[nH]c1ccc(F)cc12 | -48.9% (active)
33 | COc1cccc(CNC(=O)CCC(=O)N2CC3CCCN3c3ccccc32)c1 (stereo not given) | -1.97%
34 | CN(CC(=O)Nc1ccc(F)cc1)C(=O)c1ccc(-c2ccc(Cl)cc2)o1 | -13.8%
35 | Cc1ccc(C(=O)N/C(=C/c2cccs2)C(=O)NCC2CCCO2)cc1 (stereo not given) | -5.41%
36 | Cc1cc(C(=O)COC(=O)C2CC2)c(C)n1-c1ccc(F)cc1 | -6.5%
37 | Cc1cccc(N2CCN(c3ccc(C(N)=O)cc3[N+](=O)[O-])CC2)c1C | 9.32%
38 | CCC(=O)Nc1c(S(=O)(=O)c2ccccc2)c2nc3ccccc3nc2n1Cc1ccccc1 | -7.1%
39 | O=C(c1ccc(-c2ccccc2)cc1)C1CCCN(C(=O)c2cncs2)C1 (stereo not given) | -2.69%
40 | COc1ccc(-c2cc(C(F)(F)F)n3nc(-c4ccccc4)cc3n2)cc1OC | 6.49%
41 | C[C@H](NC(=O)c1nc[nH]c1C(=O)NCC(=O)OC(C)(C)C)C(=O)OCc1ccccc1 | -24.2%
42 | Cc1nc(SC(C)C)[nH]c(=O)c1Cc1ccccc1 | -31.2% (active)
43 | Fc1ccccc1C(c1nnnn1Cc1ccc2c(c1)OCO2)N1CCN(Cc2ccccc2)CC1 (stereo not given) | 19.9%
44 | COc1ccc(CN(C)C(=O)Cc2ccsc2)c(OC)c1OC | -6.5%
45 | CCOc1cccc(CNC(=O)c2ccc(N3CCCC3)c(NC(=O)Nc3ccccc3CC)c2)c1 | 4.78%
46 | NC(=O)NCCCC(=O)O | -51% (active)

Row | Compound | activity change, negative = inhibition
47 | CCCn1c2ccccc2c2cnn(CC(=O)N(C)c3ccccc3CC)c(=O)c21 | -1.54%
48 | CCn1c(Cc2ccccc2)nnc1SCC(=O)Nc1ccccc1 | -30.1% (active)
49 | COc1ccc(Br)cc1CNC(=O)c1cc(=O)[nH]c2ccc(S(=O)(=O)N3CCCC3)cc12 | 2.78%
50 | CCOC(=O)N1CCN(C(=O)c2ccc(S(=O)(=O)Nc3cccc(C(F)(F)F)c3)cc2)CC1 | -41.7% (active)
51 | Cc1c(Cl)cccc1NC(=O)C1CCCN(c2ncnc3onc(C)c23)C1 (stereo not given) | -3.12%
52 | CCOc1cc(C)c(S(=O)(=O)NCc2ccccn2)cc1C | -15%
53 | CCC(=O)N1CCc2cc(S(=O)(=O)NC(C(=O)NCCc3ccc(C)cc3)C(C)C)ccc21 (stereo not given) | 14.4%
54 | O=C(CC(NCc1cccnc1)C(=O)O)Nc1ccc(O)cc1 (stereo not given) | 0.451%
55 | Cc1ccc2oc3c(c(=O)c2c1)C(c1ccc([N+](=O)[O-])cc1)N(CCCN1CCOCC1)C3=O (stereo not given) | -8.02%
56 | CCc1nc2onc(C)c2c(=O)n1CC(=O)O | 10.4%
57 | Cc1cc(-c2ccc(S(=O)(=O)N3CCN(c4cccc(C(F)(F)F)c4)CC3)s2)on1 | -24.5%
58 | CC(C)(C)c1cc(C(=O)NN)n(Cc2ccc(Cl)cc2Cl)n1 | -27.8%
59 | COc1ccc([C@H]2CC(=O)C=C(/C=C/c3ccccc3)C2)cc1 | 3.37%
60 | COCc1ccc(CN2CCC(Oc3ccc(C(=O)NCc4ccccn4)cc3)CC2)o1 | -5.9%
61 | O=S(=O)(c1ccc(Br)cc1)c1nnn2c1nc(N1CCOCC1)c1sccc12 | 0.25%
62 | O=S(=O)(Nc1ccccc1)c1ccc(NS(=O)(=O)c2cccs2)cc1 | -3.97%
63 | CC1CCN(C(=O)c2cccc(S(=O)(=O)N3CCCc4ccccc43)c2)CC1 | -43.6% (active)
64 | O=C(CSc1oc(-c2ccccc2)nc1S(=O)(=O)c1ccc(Br)cc1)NC1CCCCC1 | 8.79%
65 | COc1cccc(CNC(=O)Cn2ncn3c(cc4ccccc43)c2=O)c1 | 2.91%
66 | Cc1cccc(-c2noc(CCC(=O)NC3CCCC3)n2)c1 | -18.1%
67 | CCN1CCN(CC(=O)Nc2sc3c(c2C#N)CCC3)CC1 | -11.5%
68 | O=C(c1ccccc1F)N1CCC(c2nc3c(nnn3Cc3cccc(F)c3)c(=O)[nH]2)CC1 | 0.447%
69 | COc1ccc(C(=O)C2CCCN(S(=O)(=O)c3cccc(C)c3)C2)c(C)c1 (stereo not given) | 2.24%

Row | Compound | activity change, negative = inhibition
70 | CCC(=O)N1c2ccccc2CC1C(=O)N1CCN(c2ccccc2)CC1 (stereo not given) | -1.25%
71 | CC(C)CCNC(=O)CCNS(=O)(=O)c1ccc(Cl)cc1 | -17.7%
72 | COc1cc(CN(C(=O)c2ccccc2Br)c2ccccn2)cc(OC)c1OC | -66.6% (active)
73 | CC(C)c1ccc(NC(=S)NC2CC3C=CC2C3)cc1 (stereo not given) | -34.1% (active)
74 | N=c1n(Cc2ccc(Cl)cc2)c2ccccc2n1CC(O)c1ccco1 (stereo not given) | -51.9% (active)
75 | Cc1cccc(OCC(=O)NCC(=O)N/N=C/c2ccc(N(C)C)cc2)c1 | -31.7% (active)
76 | CCOc1ccccc1C1CC(c2ccc(Cl)cc2)Nc2nc(N)nn21 (stereo not given) | 13.6%
77 | COc1ccccc1N1CCN(C(=O)CCS(=O)(=O)c2ccc3c(c2)NC(=O)C(C)S3)CC1 (stereo not given) | 5.52%
78 | COc1ccc(CN(C)C(=O)CC(c2ccccc2)c2ccccc2)cc1 | -31.6% (active)
79 | NS(=O)(=O)c1ccc2nc(NC(=O)CS(=O)(=O)c3ccc(F)cc3)sc2c1 | 3.05%
80 | Cn1nc(-c2ccccc2)c(-c2ccccc2)c(C(=O)Nc2ccc(S(N)(=O)=O)cc2)c1=O | -1.5%
81 | COc1cccc(C2=CC(=O)C[C@H](c3ccc(OC)c(OC)c3)C2)c1 | -42.8% (active)
82 | COc1ccc(Cn2cc(C(=O)c3ccc(C)cc3)c(=O)c3cc(OC)c(OC)cc32)cc1 | -0.034%
83 | CC(C)C12CN3CC(C(C)C)(CN(C1)C3c1ccc(OCc3ccccc3)cc1)C2=O (stereo not given) | -2.54%
84 | CCOc1ccc(C2C(=O)N(C3CCCCC3)CC(=O)N2CCC2=CCCCC2)cc1OC (stereo not given) | 39.1%
85 | CC(=O)c1ccc(NC(=O)CCc2nc(-c3ccc(C)cc3)no2)cc1 | 6.08%
86 | CCN1CCN(c2ncnc3c2cnn3-c2ccc(C)c(C)c2)CC1 | 0.119%
87 | Cc1ccc(C)c(S(=O)(=O)n2cnc3ccccc32)c1 | 1.78%
88 | O=C(CSc1ccccc1F)NC1CCS(=O)(=O)C1 (stereo not given) | 2.27%
89 | CCCCn1c(=N)c(S(=O)(=O)c2ccccc2)cc2c(=O)n3cccc(C)c3nc21 | 1.3%
90 | Cc1nc2sc(C)c(C)n2c(=O)c1S(=O)(=O)NCCc1ccc(Cl)cc1 | -2.78%
